Assay outcomes as filed in PubChem BioAssay.
Shown are actives, neighbours in structure and some others; about 3.7% of the full set was active somewhere.
Mtb UGM inh: Mtb UDP-galactopyranose mutase inhibition; purified UGM, fluorescence polarization probe displacement; inhibition, % at 10 µM; actives 0.06% (n = 320,000); AID 504406; in the data active = inhibition above about 10%, passing the limit was not always enough
Target sequence (P9WIQ1 whole entry, looked up): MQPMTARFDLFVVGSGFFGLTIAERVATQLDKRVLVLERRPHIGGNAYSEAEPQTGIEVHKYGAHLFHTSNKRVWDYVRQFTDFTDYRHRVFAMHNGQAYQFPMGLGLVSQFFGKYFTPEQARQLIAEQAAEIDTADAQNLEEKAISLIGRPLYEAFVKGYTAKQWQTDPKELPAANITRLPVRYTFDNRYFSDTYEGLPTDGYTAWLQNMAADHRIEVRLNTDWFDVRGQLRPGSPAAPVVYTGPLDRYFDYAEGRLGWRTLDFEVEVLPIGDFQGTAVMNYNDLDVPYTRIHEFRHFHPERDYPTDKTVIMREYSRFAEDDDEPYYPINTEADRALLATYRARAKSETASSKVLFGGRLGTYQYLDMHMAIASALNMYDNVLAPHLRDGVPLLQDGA
Rv3671c protease: inhibits the M. tuberculosis serine protease Rv3671c; actives 0.048% (n = 320,000); inhibition, % at 5.96 µM; in the data active = inhibition above about 38%;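 note: extracellular domain of Rv3671c used as enzyme; 0% = enzyme with DMSO and 100% = no enzyme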
Mtb bLac sens: beta-lactam sensitization of Mtb H37Rv; AID 434955; M. tuberculosis H37Rv growth with meropenem, percent inhibition; inhibition, % at 25 µM; actives 0.27% (n = 330,000); call rule not given here;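 note: growth measured after seven days incubation then overnight dye step; 0% = bacteria only wells and 100% = bacteria with antibiotic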
GDH-TPI counter: GDH-TPI coupled enzyme inhibition counter-screen; GDH-TPI coupled enzyme counterscreen, NADH absorbance; inhibition, % at 4.8 µM; actives 1.2% (n = 360,000); AID 588335; in the data active = inhibition above about 30%;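 note: 0% = DMSO wells and 100% = wells lacking the enzyme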
FadD28 FP inh: M. tuberculosis FadD28 bisubstrate binding inhibition | FadD28 bisubstrate probe binding, fluorescence polarization | inhibition, % at 12.5 µM | actives 0.22% (n = 360,000) | AID 588549; in the data active = inhibition above about 8.5%, passing the limit was not always enough
FBA Mtb inh: Mtb fructose-bisphosphate aldolase inhibition | P9WQA3 | purified M. tuberculosis FBA, fluorescence read-out | inhibition, % at 1 µM | actives 2.3% (n = 360,000) | AID 588726; in the data active = inhibition above about 27%;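 note: 0% = vehicle and 100% = reference inhibitor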
* hit, by the source's call; nt = not tested or not shown; + = active, no number.

SMILES	Mtb UGM inh	Rv3671c protease	Mtb bLac sens	GDH-TPI counter	FadD28 FP inh	FBA Mtb inh
COc1cc2c(cc1OC)-c1cc3ccc4c(c3c[n+]1CC2)OCO4	4	-8	-1	35*	-2	-1
COC(CNC(=O)c1ccc(-n2c(=S)[nH]c3ccccc3c2=O)cc1)OC	0	-8	5	1	-1	7
COc1ccccc1NC(=O)C1CCN(S(=O)(=O)c2cccs2)CC1	17*	4	-2	8	1	1
CN(C)c1ccc(C(=O)Nc2nnc(C3=COCCO3)o2)cc1	2	-8	90	41*	-2	3
Cc1cccc(NC(=O)C2CCN(C(=O)c3ccc(F)cc3)CC2)n1	0	-2	-5	-13	-2	0
O=C(O)COc1ccc(Cl)cc1C1CCCCC1	nt	nt	nt	-3	-3	-2
CCCCOc1[nH]c2nc(-c3ccco3)n(Cc3ccco3)c(=N)c2c1C#N	3	10	5	14	11*	8
Brc1ccc(-c2cn3ccccc3n2)s1	-1	1	22	4	-3	3
COc1ccc(/C=C(/NC(=O)c2ccccc2)c2nc3ccccc3[nH]2)cc1OC	3	3	-6	42*	-4	0
Nc1nc(Nc2cccc(F)c2)nc2ccccc12	1	-6	-6	5	-3	-5
Cc1ccccc1NC(=O)c1ccc2c(c1)N(C)CCS2	0	-2	-4	20	1	4
O=C(O)c1cc(N/N=C/c2ccc(OCc3ccccc3)cc2)ccc1Cl	1	4	2	22	3	7
CN1CCc2c(sc(/N=C/c3cccs3)c2C(N)=O)C1	0	6	91	26	-1	24
CCN(CC)CCN1C(=O)c2ccccc2NC1c1ccc(N(C)C)cc1 (stereo not drawn)	0	-5	-5	0	-6	13
CC1(C)CC(=O)c2sc(NS(=O)(=O)Cc3ccccc3)nc2C1	4	-2	-4	50*	-2	-1
O=C(c1ccco1)c1cn(CC(=O)N2CCCCCC2)c2ccccc12	2	9	-13	38*	0	-3
NC(=S)N/N=C/c1ccc(-c2ccccc2)o1	-1	2	97	12	-6	-3
O=C(NCCN1C(=O)S/C(=C\c2ccc(Cl)cc2)C1=O)C1=COCCO1	-1	-1	-1	-1	-3	0
Cn1c(=O)c(N)c2c3c(c(Br)ccc31)C(=O)c1ccccc1-2	15*	20	26	14	-2	-6
COc1cc2c(cc1OC)C1=NC(=O)CN1C(SCc1ccccc1C)=N2	-4	-3	-1	9	-5	27*
O=S1(=O)CC(N2CCCCC2)CN1Cc1ccc(F)cc1 (stereo not drawn)	nt	nt	nt	nt	-3	-1
Cc1nc(Nc2ccc(S(N)(=O)=O)cc2)sc1C(=O)Nc1ccccc1	0	4	0	35*	0	0
C/C=C(\C)c1nnc(NC(=O)c2ccco2)s1	1	7	5	33*	-4	-2
Cc1ccc(NC(=O)c2ncn(CCCNCc3ccccc3)n2)cc1C	nt	nt	nt	4	-4	-1
CC(=O)Nc1ccc(S(=O)(=O)NCCC(=O)Nc2cc(C)ccn2)cc1	-1	9	-3	-1	1	5
SMILES	Mtb UGM inh	Rv3671c protease	Mtb bLac sens	GDH-TPI counter	FadD28 FP inh	FBA Mtb inh
O=S(=O)(Nc1ccc(-c2nc3cccnc3s2)cc1)c1cc(F)ccc1F	2	-10	-4	30	-4	+
Cc1cccc(CNC(=O)c2sc(=O)n(Cc3c(C)cccc3C)c2C)c1	nt	nt	nt	0	-2	4
COc1ccc(Nc2oc(-c3ccc(F)cc3)nc2C#N)cc1	-1	-7	-4	6	0	2
Cc1cc(=O)oc2cc(OCC(=O)N3CCCC(C)C3)ccc12 (stereo not drawn)	-2	3	-11	11	-1	24
CC(=O)NCCNc1nc2cc(-c3ccc(C)cc3)sc2c(=O)n1C	nt	nt	nt	18	-6	3
Oc1nc(Nc2cccc(Cl)c2)sc1/C=C1\C=Nc2ccccc21	-4	-17	94	25	-2	-3
